LMP1 NFkB inh: Epstein-Barr LMP1 NF-kappaB reporter inhibition. actives 0.69% (n = 350,000). LMP1-induced NF-kappaB luciferase reporter cells, luminescence. inhibition, % at 12.5 µM; in the data active means inhibition above about 41%;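 further: 0% = neutral control wells and 100% = reference inhibitor control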
Shn3 3UTR inh: inhibitors of Schnurri-3 3'UTR reporter in osteoblasts. inhibition, % at 12.5 µM. actives 0.52% (n = 360,000). Clone20 osteoblast Shn3 3'UTR firefly luciferase, 24 h. AID 588674;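 active means mean inhibition of at least 75% with every replicate also reaching 75%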;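 further: 0% = median of neutral control wells and 100% = pilot-screen positive control compound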
PAX8 reporter: inhibitors of PAX8 transcriptional activity in RMG-I cells; RMG-I TPO-luciferase reporter, SteadyGlo, 24 h; AID 652154; actives 1.2% (n = 360,000); inhibition, % at 12.6 µM;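 active means mean replicate inhibition at least 60% with every replicate also reaching 60%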;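 further: luciferase light reporting Pax8 driven TPO promoter activity; plate controls were median of neutral control wells for no effect and mitoxantrone controls for full effect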
TRPM1 prom inh: reduces MITF-dependent TRPM1 promoter luciferase signal; SK-MEL-5 TRPM1 promoter luciferase, 24 h; inhibition, % at 12.5 µM; actives 0.83% (n = 330,000); AID 488899;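 active means mean inhibition across replicates of 60% or more, whatever share of single replicates reaches that level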
aSyn 5UTR inh: MLPCN primary screen, SNCA 5' untranslated region; actives 0.82% (n = 300,000); alpha-synuclein 5'UTR reporter, inhibitor activity; AID 1813; inhibition, % (tested at 7.5 µM); in the data active means inhibition above about 60%;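 further: H4 neuroglioblastoma cells stably carrying SNCA 5'UTR luciferase fusion; 0% = DMSO wells and 100% = positive control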
* hit, by the source's call. Compounds with a hit are over-represented: about 2.1% of the library has one in this group of screens.

For CCOC(=O)C1CCN(C2=NC(=O)/C(=C/c3ccc(Cl)cc3)S2)CC1 the results were LMP1 NFkB inh -1.7, Shn3 3UTR inh -20.1, PAX8 reporter -5.6, TRPM1 prom inh -6.9 and aSyn 5UTR inh 1.7.
N#CCSc1nccc(-c2cc(Cl)sc2Cl)n1 was read as LMP1 NFkB inh -1.0, Shn3 3UTR inh -0.9, TRPM1 prom inh -5.8 and aSyn 5UTR inh 1.8.
`Cc1ccccc1-c1ccc([C@H]2[C@@H](CO)N3CCCCN(C(=O)Nc4cccc(F)c4)C[C@@H]23)cc1` gave PAX8 reporter 23.4.
For C[C@H]1CCCCO[C@H](CN(C)C(=O)Nc2ccc(C(F)(F)F)cc2)[C@@H](C)CN([C@@H](C)CO)C(=O)c2cc(NC(=O)NC3CCCCC3)ccc2O1 the results were PAX8 reporter 49.6.
CN(C)c1ccc2nc3c(=O)[nH]c(=O)nc-3n(CC(O)C(O)C(O)CO)c2c1 (configuration not stated) was read as LMP1 NFkB inh 6.8, Shn3 3UTR inh 9.8, PAX8 reporter 6.4, TRPM1 prom inh 0.2 and aSyn 5UTR inh 22.7.
CCN1C(=O)CC(C(C)C)N(C2CCCC2)c2nc(Nc3ccc(C(=O)NC4CCN(C)CC4)cc3OC)ncc21 (configuration not stated) was read as LMP1 NFkB inh -20.2, Shn3 3UTR inh -55.5 and TRPM1 prom inh 83.8*.
For CC(=O)Oc1ccc(C(=O)O)cc1OC(C)=O the results were LMP1 NFkB inh 6.4, Shn3 3UTR inh -3.8, TRPM1 prom inh 11.3 and aSyn 5UTR inh 17.9.
COc1ccc(-c2nc3ccccc3c(C(=O)Nc3ccc(S(=O)(=O)Nc4cc(C)on4)cc3)c2C)cc1 was read as LMP1 NFkB inh 50.5*, Shn3 3UTR inh 7.4, TRPM1 prom inh 8.6 and aSyn 5UTR inh 13.1.
CCOC(=O)/C(C#N)=N\Nc1ccc(S(=O)(=O)Nc2nc(C)cc(C)n2)cc1 was read as LMP1 NFkB inh -1.3, Shn3 3UTR inh 10.2, PAX8 reporter 18.4, TRPM1 prom inh 1.5 and aSyn 5UTR inh 5.6.
For COc1ccc(S(=O)(=O)N2c3ccc(F)cc3CCC2C)cc1 (configuration not stated) the results were LMP1 NFkB inh 1.6, Shn3 3UTR inh -13.6, PAX8 reporter 77.9*, TRPM1 prom inh 41.4 and aSyn 5UTR inh 112.2*.
COC(=O)C(=O)C1CCc2c(Cl)cc(OC)c(OC)c2C1=O (configuration not stated) was read as LMP1 NFkB inh 86.8*, Shn3 3UTR inh -1.5, PAX8 reporter 31.8 and TRPM1 prom inh 10.2.
Screening CCCCNC(=O)C1(C)CCN1C(=O)c1sccc1C (configuration not stated) returned Shn3 3UTR inh -7.3 and PAX8 reporter -9.8.
COc1ccc(-c2c[n+]3c4n2CCCCC4=C(c2ccccc2)C3)cc1 was read as LMP1 NFkB inh -0.9, Shn3 3UTR inh 29.3, TRPM1 prom inh 77.9* and aSyn 5UTR inh -12.6.
`Cc1nn(C(C)(C)C)c(C)c1/C=N/OC(=O)Nc1ccc(Cl)cc1` gave LMP1 NFkB inh 73.8*, PAX8 reporter 79.3*, TRPM1 prom inh 78.5* and aSyn 5UTR inh 94.2*.
For Nc1ccc(C(=O)N/N=C/c2cn(Cc3ccc(F)cc3)c3ccccc23)cc1 the results were LMP1 NFkB inh 3.7, Shn3 3UTR inh -1.5, PAX8 reporter 2.6, TRPM1 prom inh -14.1 and aSyn 5UTR inh 64.3*.
For COc1ccc(-c2cnc3c(NC=O)cc(-c4ccccc4OC)cn23)cc1OC the results were Shn3 3UTR inh 14.1 and PAX8 reporter 99.9*.
O=C(O)CSc1nnc(NC(=O)c2ccc3c(c2)OCO3)s1 was read as LMP1 NFkB inh -22.2, Shn3 3UTR inh 31.2, PAX8 reporter 3.5, TRPM1 prom inh 19.6 and aSyn 5UTR inh 53.7.
Screening COc1ccc(CNC(=O)CN2C(=O)C3C4C=CC(C4)C3C2=O)cc1 (configuration not stated) returned LMP1 NFkB inh -2.9, Shn3 3UTR inh -5.8, PAX8 reporter -7.9, TRPM1 prom inh 93.4* and aSyn 5UTR inh -12.8.
For CCCN1C(=O)/C(=C/c2ccc(C)s2)SC1=Nc1ccc(OC)cc1 the results were LMP1 NFkB inh -8.5, Shn3 3UTR inh 19.9, TRPM1 prom inh 4.3 and aSyn 5UTR inh 15.4.
For COc1cc2c(cc1OC)C(c1ccccc1)N(C(=O)CCl)CC2 (configuration not stated) the results were LMP1 NFkB inh -0.8, Shn3 3UTR inh 17.3, PAX8 reporter 33.9, TRPM1 prom inh 92.9* and aSyn 5UTR inh -85.6.
CN(C)C(=O)C[C@@H]1C[C@H]2c3cc(NC(=O)Nc4ccc(F)cc4)ccc3O[C@H]2[C@@H](CO)O1 was read as PAX8 reporter 9.0.
Cc1nc(SCc2nc3ccc(Cl)cc3[nH]2)c2oc3ccccc3c2n1 was read as LMP1 NFkB inh 17.3, Shn3 3UTR inh -14.3, PAX8 reporter 13.7 and TRPM1 prom inh 7.9.
`Nc1ccc2c(c1)COC2=O` gave LMP1 NFkB inh 0.6, Shn3 3UTR inh -45.5, PAX8 reporter 5.6, TRPM1 prom inh -17.1 and aSyn 5UTR inh -9.8.
Screening Cc1oc2c(c1C(=O)c1ccccc1)C(=O)C(=O)c1ccccc1-2 returned LMP1 NFkB inh 94.2*, Shn3 3UTR inh 33.5, TRPM1 prom inh -14.7 and aSyn 5UTR inh 126.8*.
`Cc1ccc(C)c(NC(=O)c2oc(=O)c3ccccc3c2-c2ccccc2)c1` gave LMP1 NFkB inh -0.2, Shn3 3UTR inh 5.2, PAX8 reporter 21.1, TRPM1 prom inh -9.2 and aSyn 5UTR inh 13.0.
For Cc1cc(-c2ccccc2)n(-c2cc(N/N=C/c3ccccc3O)ncn2)n1 the results were LMP1 NFkB inh 21.5, Shn3 3UTR inh 89.5*, PAX8 reporter 71.1* and TRPM1 prom inh 49.6.
Screening C[C@@H]1CCCCO[C@H](CN(C)C(=O)Cc2ccccc2)[C@@H](C)CN([C@@H](C)CO)C(=O)c2cc(NC(=O)Nc3ccc(C(F)(F)F)cc3)ccc2O1 returned PAX8 reporter 78.6*.
CCn1nc(C(=O)Nc2nc(-c3ccccn3)cs2)c2ccccc2c1=O was read as LMP1 NFkB inh 42.0*, Shn3 3UTR inh 78.7 and PAX8 reporter 11.3.
O=C(NCc1ccncc1)c1ccc(-c2ccc(F)c(F)c2)c2ccoc12 was read as Shn3 3UTR inh 54.1.
For Clc1ccc(-n2nnnc2-c2cnc(-c3ccncc3)nc2-c2cccs2)cc1 the results were LMP1 NFkB inh 5.9, Shn3 3UTR inh 13.8, TRPM1 prom inh -1.0 and aSyn 5UTR inh 30.4.
`O=C(/C=C/c1ccccn1)c1cc(Cl)cc(Cl)c1O` gave LMP1 NFkB inh 7.2, Shn3 3UTR inh -0.6, PAX8 reporter 63.3*, TRPM1 prom inh -6.3 and aSyn 5UTR inh -28.4.
`COc1cc(NC(=O)c2cc(C)on2)cc(C(=O)Nc2cccc(C(F)(F)F)c2)c1` gave LMP1 NFkB inh -4.7, Shn3 3UTR inh 28.1, PAX8 reporter 85.8*, TRPM1 prom inh 17.8 and aSyn 5UTR inh 1.4.
`C=CCOc1ccc(/C(O)=C2/C(=O)C(=O)N(CCCN3CCOCC3)C2c2ccccc2)cc1` (configuration not stated) gave LMP1 NFkB inh -12.8, Shn3 3UTR inh -24.7, TRPM1 prom inh -7.3 and aSyn 5UTR inh 3.1.
Screening C#CCOCCOCCOCCNc1nc(N2CCN(C(=O)[C@H]([C@@H](C)CC)n3cc(CCCCN)nn3)CC2)nc(N2CCN(C(=O)[C@H](CCCCN)n3cc(CC(C)O)nn3)CC2)n1 (some centres not stated) returned LMP1 NFkB inh 3.1, Shn3 3UTR inh -2.1, PAX8 reporter 5.0 and TRPM1 prom inh 6.3.
O=C(CSc1ccc(Cl)cc1)N1CCC(c2nc3ccccc3s2)CC1 was read as LMP1 NFkB inh 14.0, Shn3 3UTR inh 8.6, TRPM1 prom inh 16.1 and aSyn 5UTR inh 12.1.

Compound activity from PubChem.
